The source of these data is PubChem BioAssay (EPA / NIEHS).

Several values for one entry are separate records, joined by “and”; a condition that tells them apart may be missing. Identical values can stand only once. A structure can be active in one record and inactive in another. Activity calls are given as the source filed them. How the source made its calls: active means hit-call score of the fitted dose curve at least 0.9, where 1 is the maximum; inactive means score below 0.9.

Read-out in the experiment: C-C motif chemokine 2 (Homo sapiens) (UniProt P13500)
As to the kind of experiment: BSK_KF3CT_MCP1: BioMAP Diversity Plus: KF3CT Assay for Monocyte Chemoattractant Protein 1 (MCP1/CCL2) Biomarker Activity (AID 2283073). Conditions: primary human keratinocytes with fibroblasts; actives raise or lower the signal. The protocol: BSK_KF3CT is a cell-based, multiplexed-readout assay that uses keratinocytes and foreskin fibroblasts, a human skin primary cell co-culture, with measurements taken at 24 hours after chemical dosing in a 96-well plate.BSK_KF3CT_MCP1 is an assay component measured in the BSK_KF3CT assay. It measures MCP-1 antibody related to regulation of gene expression using ELISA technology.Data from the assay component BSK_KF3CT_MCP1 was analyzed into 1 assay endpoint. This assay endpoint, BSK_KF3CT_MCP1, was analyzed with bidirectional fitting relative to DMSO as the negative control and baseline of activity. Using a type of binding reporter, gain or loss-of-signal activity can be used to understand changes in the signaling as they relate to the gene CCL2. Furthermore, this assay endpoint can be referred to as a primary readout, because this assay has produced multiple assay endpoints where this one serves a signaling function. To generalize the intended target to other relatable targets, this assay endpoint is annotated to the cytokine intended target family, where the subfamily is chemotactic factor.
The levels of cell surface (or secreted, indicated by the prefix "s") biomarker endpoints were measured by ELISA. Overt cytotoxicity to cells in confluent adherent cultures (all systems other than the BT system) was assessed by measuring total protein levels using sulforhodamine B (SRB) staining in parallel cultures at the time of biomarker measurements, indicated as SRB endpoints. For proliferation assays for adherent cell types, individual cell types are cultured at sub-confluence and relative cell numbers quantified by SRB staining at time points optimized for each system (48 h: 3C and CASM3C systems; 72 h: BT and HDF3CGF systems; 96 h: SAg system). SRB was performed by staining cells with 0.1% SRB after fixation with 10% TCA and reading wells at 560 nm.Viability and proliferation of PBMC (T cells) was quantified by Alamar Blue reduction for the SAg and BT systems. For PBMC viability (referred to as PBMC Cytotoxicity within the assay endpoint names), cells were plated (75,000/well in a 96-well plate) and then chemical samples added for 1 h before addition of activators, SEB and TSST-1 (20 ng/mL final concentration each). Cells were incubated for 90 h. Then, Alamar Blue (20 uL/well) (Invitrogen, Cat DAL1100) was added for 6 h, and the plates were read with a fluorescence microplate reader at 546/580 nm (excitation/emission). For PBMC proliferation, cells were plated and activated as above but incubated for only 16 h prior to addition of Alamar Blue. Plates were read after 6 h.
Regarding `Clc1ccc(Cl)cc1`, the outcome was inactive.

As for `CCOCCOC(C)=O`, the outcome was inactive.

For `C=CC(N)=O`, the result was inactive.

In the case of `CN(C)c1nc(=O)n(C2CCCCC2)c(=O)n1C`, the result was inactive.

With `COc1ccc(O)c(C(C)(C)C)c1`, the outcome was inactive.

On to `O=C(NC(=O)c1c(F)cccc1F)Nc1cc(Cl)c(OC(F)(F)C(F)F)c(Cl)c1`, for which the result was inactive.

For `O=C(NC(=O)c1cc(F)c(F)cc1Cl)Nc1cc(F)ccc1N1CCC(C(=O)O)CC1`, the result was inactive.

With `CC#Cc1cc(C)nc(Nc2ccccc2)n1`, the result was inactive.

One may read the AC50 as the concentration giving half of the maximal activity seen. Turning to `CCC(C)c1cc([N+](=O)[O-])cc([N+](=O)[O-])c1O` (stereo not given), the AC50 was 11.6 µM (active).

Regarding `O=C(O)C(F)(F)C(F)(F)C(F)(F)C(F)(F)C(F)(F)C(F)(F)C(F)(F)C(F)(F)C(F)(F)F`, the AC50 was 22.7 µM (active) and 27.9 µM (active) and 18.5 µM (active).

`O=NN(c1ccccc1)c1ccccc1`: the outcome was inactive.

Turning to `CN(C)CCO`, the outcome was inactive.

Turning to `CCCCCCOC(=O)c1ccccc1C(=O)OCCCCCC`, the outcome was inactive.

`Sc1ccccc1`: the outcome was inactive.

In the case of `NS(=O)(=O)C(F)(F)C(F)(F)C(F)(F)C(F)(F)C(F)(F)C(F)(F)C(F)(F)C(F)(F)F`, the AC50 was 33.4 µM (active) and 48.9 µM (active) and 52.2 µM (active).

As for `O=C(O)C(F)(F)C(F)(F)C(F)(F)C(F)(F)C(F)(F)F`, the outcome was inactive.

In the case of `Oc1c(Cl)c(Cl)c(Cl)c(Cl)c1Cl`, the outcome was inactive and the AC50 is 10.8 µM (active).

With `O=C(O)C(F)(F)C(F)(F)C(F)(F)C(F)(F)C(F)(F)C(F)(F)C(F)(F)C(F)(F)F`, the AC50 was 17.7 µM (active) and 24.9 µM (active); the result was inactive.

In the case of `O=C(N[C@H]1CN2CCC1CC2)c1cc2ccoc2cn1`, the result was inactive.

Consider `CC(C)(O)C(=O)Nc1ccc([N+](=O)[O-])c(C(F)(F)F)c1`, for which the result was inactive.

As to `CCC(C)(c1ccc(O)cc1)c1ccc(O)cc1`, the result was inactive.

Consider `CCCCCCCCOC(=O)c1ccccc1C(=O)OCCCCCCCC`, for which the outcome was inactive.

On to `COS(=O)(=O)OC`, for which the outcome was inactive.

For `ClC1=C(Cl)[C@]2(Cl)[C@@H]3[C@H]4C[C@H]([C@@H]5O[C@H]45)[C@@H]3[C@@]1(Cl)C2(Cl)Cl`, the result was inactive.

As for `c1cc2ccc3cccc4ccc(c1)c2c34`, the outcome was inactive.

Turning to `Nc1ccc(-c2ccc(N)cc2)cc1`, the result was inactive.

Consider `ClC(Cl)=C(c1ccc(Cl)cc1)c1ccc(Cl)cc1`, for which the AC50 was 20 µM (active).

Regarding `CCSC(=O)N(CC)C1CCCCC1`, the result was inactive.

For `CC(C)(c1ccccc1)c1ccc(O)cc1`, the AC50 is 34.8 µM (active).

With `CC(c1ccc(O)cc1)(c1ccc(O)cc1)c1ccc(O)cc1`, the AC50 is 20 µM (active).

As to `O=S(=O)(O)C(F)(F)C(F)(F)C(F)(F)C(F)(F)F`, the outcome was inactive.

Regarding `Nn1cnnc1`, the result was inactive.

For the compound `CCNc1nc(NC(C)C)nc(SC)n1`, the result was inactive.

Take `CC(C)C(=O)OCC(C)(C)C(OC(=O)C(C)C)C(C)C` (stereo not given): the result was inactive.

Turning to `CCCCCCCCCC[N+](C)(C)CCCCCCCCCC`, the concentration at half-maximal activity (AC50) is 4.69 µM (active).

For the compound `Clc1ccc(C(Cl)(Cl)Cl)cc1`, the outcome was inactive.

`Oc1ccc(Cl)cc1Cl`: the outcome was inactive.

With `Cc1cc(O)ccc1Cl`, the result was inactive.
